Our source for the fluorescence (KMESF) values is PubChem BioAssay AID1775 (NMMLSC, 2009).

The whole screen tested about 220,000 compounds, of which about 820 (0.37%) were called active. Only a selection was taken, and actives are over-represented in it overall. Values without a mark were called inactive. Cut-off read from the data, not from the text of the source: active = fluorescence above about 47; inactive = the rest.

A short description of this assay: green autofluorescence of compounds with avidin beads – biophysical, 488/530 nm, flow cytometry, artefact control, profiling panel (AID 1775). Particulars: compound fluorescence 488/530 nm, at 10 µM, hits give high values.
Regarding `CN1CCN(Cc2c(O)ccc3c2oc(=O)c2ccccc23)CC1`, the fluorescence (KMESF) is 22.
The result for `c1ccc2c(CSCc3nc4ccccc4[nH]3)cccc2c1` reads 9.
With `O=C(NC1CC1)c1cccc(Br)c1`, the fluorescence (KMESF) was 4.
The result for `COC(=O)c1ccc(C2CC(=O)Nc3cc(OC)c(OC)cc32)cc1` (centres undefined) reads 19.
Take `Cc1cc(C)nc(/N=C2\NC(=O)CC(C(=O)O)N2c2ccc(Cl)cc2Cl)n1` (centres undefined): the fluorescence (KMESF) is 66 (active).
Consider `O=C(COc1ccc(Cl)cc1)NCCC1=CCCCC1`, for which the fluorescence (KMESF) is 51 (active).
The result for `Cc1ccc(-c2cn(S(=O)(=O)c3cccc([N+](=O)[O-])c3)nc2N)cc1` reads 2.
With `Cc1ccc(C(=O)Nc2nnc(-c3ccncc3)s2)o1` the figure was 9; with `O=C(/C(=N\O)n1cncn1)c1ccc(Br)cc1Br`, 5.
On to `Cc1ccc(OCC(=O)Nc2ccc(-c3nnc(-c4ccco4)o3)cc2)cc1`, for which the fluorescence (KMESF) was 50 (active).
With `COc1ccc(CCNC(=O)CCCCn2c(=O)[nH]c3ccccc3c2=O)cc1OC`, the fluorescence (KMESF) is 39.
For `O=C(COC(=O)CCC(=O)c1cccs1)NCc1ccco1`, the fluorescence (KMESF) is 9.
On to `COC(=O)c1ccccc1OCC(=O)N1CCN(c2ccc(Cl)cc2)CC1`, for which the fluorescence (KMESF) was 189 (active).
The result for `CC(=O)N(OCc1ccc(OC(C)C)c(Cl)c1)C(C)=O` reads 8; that for `O=C(Cc1cccs1)Nc1cccc(-c2nc3ccccc3[nH]2)c1`, 14; that for `O=S(=O)(NCCc1csc(-c2ccccc2)n1)c1cccnc1`, 5.
As to `CC(C)CC(=O)N1CCC(O)(CS(=O)(=O)Cc2ccccc2)CC1`, the fluorescence (KMESF) was 7.
With `O=C(c1cccc(S(=O)(=O)Nc2ccccc2Cl)c1)N1CCN(C(=O)c2ccco2)CC1` the figure was 12.
The result for `O=C(Cc1c(F)cccc1Cl)N1CCN(C(=O)c2ccco2)CC1` reads 91 (active); that for `CS/C(=C\C(=O)c1ccco1)Nc1ccccc1Cl`, 7; that for `CC(CCc1ccccc1)NC(=O)c1ccc(Br)o1` (centres undefined), 8.
With `CSc1nc2nc(-c3cccc(C(F)(F)F)c3)ccn2n1` the figure was 28; with `O=C(CCc1[nH]c2ccccc2c1Sc1ccccc1)N(CCO)CCO`, 16.
For `COc1ccc(C2CC(c3ccccc3)Nc3ncnn32)cc1` (centres undefined), the fluorescence (KMESF) was 9.
As to `COc1ccc(NC(=O)Cn2c(=O)n(Cc3ccco3)c(=O)c3ccccc32)cc1`, the fluorescence (KMESF) is 36.
With `Cc1ccc(OCC(=O)Nc2nnc(-c3ccco3)s2)cc1` the figure was 8.
With `O=C(COC(=O)Cn1cnc2ccccc2c1=O)NCC12CC3CC(CC(C3)C1)C2` the figure was 5.
In the case of `COc1ccc(/C(=N\O)c2nccc3cc(OC)c(OC)cc23)cc1OC`, the fluorescence (KMESF) is 7.
In the case of `Cc1cc(OC(=O)c2ccccc2)c([N+](=O)[O-])c(=O)[nH]1`, the fluorescence (KMESF) was 13.
The result for `COc1ccc(Cl)cc1N(CC(=O)N/N=C/c1ccc(OCC(N)=O)cc1)S(C)(=O)=O` reads 10; that for `CCOc1ccc(-c2nnc(-c3ccco3)o2)cc1`, 8; that for `COc1cc(OC)cc(-c2nc3nc(C)c(CCC(=O)NCc4ccco4)c(C)n3n2)c1`, 59 (active).
On to `CCOc1cnc(C(=O)NNC(=O)c2ccccc2Br)o1`, for which the fluorescence (KMESF) was 15.
The result for `CCCCN(Cc1ccccc1)C(=O)C1CCN(Cc2sccc2C)CC1` reads 5.
As for `CCOc1ccc2sc(NS(=O)(=O)c3ccc(N)cc3)nc2c1`, the fluorescence (KMESF) was 4.
The result for `Cc1cccc(N2CC(C)Cn3c2nc2c3c(=O)n(CC(=O)OCc3ccccc3)c(=O)n2C)c1` (centres undefined) reads 5; that for `O=C(CSc1ccc2nnc(-c3ccccc3)n2n1)N1CCCc2ccccc21`, 76 (active); that for `O=C(Nc1ccccc1)c1cccnc1Nc1ccccc1`, 8.
With `N#CCSc1nn(-c2ccc(F)cc2)c(=S)s1` the figure was 24.
